# “And” between values parts separate entries of the source, which are not always exact repeats. Identical values can stand only once. Like-named read-outs stand apart in the source and are kept apart here.
# Experiments:
# [1] = system: IRAK4; settings: n = 1
# [2] = system: ITK; settings: n = 1
# [3] = system: JAK1(JH1domain-catalytic); settings: n = 1
# [4] = system: JAK1(JH2domain-pseudokinase); settings: concentration: 1 μM, replicates: in singlicate; n = 1
# [5] = system: JAK2(JH1domain-catalytic); settings: n = 1
# [6] = system: JAK3(JH1domain-catalytic); settings: concentration: 1 μM, replicates: in singlicate; n = 1
# [7] = system: T1, JNK1; settings: n = 1
# T1 construct: gene MAPK8
# [8] = system: T2, JNK2; settings: n = 1
# T2 construct: gene MAPK9
# [9] = system: T3, JNK3; settings: n = 1
# T3 construct: gene MAPK10
# [10] = system: KIT-autoinhibited; settings: n = 1
# [11] = system: KIT; settings: concentration: 1 μM, replicates: in singlicate; n = 1
# [12] = system: LATS1; settings: concentration: 1 μM, replicates: in singlicate; n = 1
# [13] = system: LATS2; settings: n = 1
# [14] = system: LCK; settings: n = 1
# [15] = system: LIMK1; settings: n = 1
# [16] = system: LIMK2; settings: n = 1
# [17] = system: T4, LKB1; settings: concentration: 1 μM, replicates: in singlicate; n = 1
# T4 construct: gene STK11
# [18] = system: T5, LOK; settings: concentration: 1 μM, replicates: in singlicate; n = 1
# T5 construct: gene STK10
# [19] = system: LRRK2; settings: concentration: 1 μM, replicates: in singlicate; n = 1
# [20] = system: LTK; settings: n = 1
# [21] = concentration: 1 μM, replicates: in singlicate
# [22] = concentration: 1 μM,replicates: in singlicate, 1 µM
# 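Further: KINOMEscan kinase panel screen.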
structure (smiles),measurement,setting,value
COc1cc2ncn(-c3cc(OCC4CCCO4)c(C(N)=O)s3)c2cc1OC (stereo not shown) [GSK204607],%Inh,[1]; [21],0%
same,%Inh,[2]; [21],5%
same,%Inh,[3]; [21],0%
same,%Inh,[4],0%
same,%Inh,[5]; [21],1%
same,%Inh,[6],0%
same,%Inh,[7]; [21],0%
same,%Inh,[8]; [21],17%
same,%Inh,[9]; [21],7%
same,%Inh,[10]; [21],0%
same,%Inh,[11],16%
same,%Inh,[12],0%
same,%Inh,[13]; [21],10%
same,%Inh,[14]; [21],7%
same,%Inh,[15]; [21],0%
same,%Inh,[16]; [21],16%
same,%Inh,[17],0%
same,%Inh,[18],96.9%
same,%Inh,[19],0%
same,%Inh,[20]; [21],11%
C[C@@H]1CCCCN1c1cc(-c2ccc3c(N)n[nH]c3c2)nc(N)n1 [GSK2258759],%Inh,[1]; [21],0%
same,%Inh,[2]; [21],0%
same,%Inh,[3]; [21],8%
same,%Inh,[4],0%
same,%Inh,[5]; [21],0%
same,%Inh,[6],0%
same,%Inh,[7]; [21],0%
same,%Inh,[8]; [21],10%
same,%Inh,[9]; [21],0%
same,%Inh,[10]; [21],0%
same,%Inh,[11],4%
same,%Inh,[12],23%
same,%Inh,[13]; [21],14%
same,%Inh,[14]; [21],0%
same,%Inh,[15]; [21],0%
same,%Inh,[16]; [21],19%
same,%Inh,[17],0%
same,%Inh,[18],0%
same,%Inh,[19],0%
same,%Inh,[20]; [21],0%
NC(=O)c1nnc2ccccc2c1N,%Inh,[1]; [21],33%
same,%Inh,[2]; [21],64%
same,%Inh,[3]; [21],4%
same,%Inh,[4],37%
same,%Inh,[5]; [21],58%
same,%Inh,[6],65%
same,%Inh,[7]; [21],27%
same,%Inh,[8]; [21],17%
same,%Inh,[9]; [21],13%
same,%Inh,[10]; [21],19%
same,%Inh,[11],10%
same,%Inh,[12],0%
same,%Inh,[13]; [21],0%
same,%Inh,[14]; [21],0%
same,%Inh,[15]; [21],0%
same,%Inh,[16]; [21],5%
same,%Inh,[17],0%
same,%Inh,[18],10%
same,%Inh,[19],75%
same,%Inh,[20]; [21],0%
Nc1nc(-c2nccs2)c(-c2ccnc3ccccc23)s1 [GW693542],%Inh,[1]; [21],16%
same,%Inh,[2]; [21],6%
same,%Inh,[3]; [21],17%
same,%Inh,[4],0%
same,%Inh,[5]; [21],10%
same,%Inh,[6],0%
same,%Inh,[7]; [21],20%
same,%Inh,[8]; [21],22%
same,%Inh,[9]; [21],1%
same,%Inh,[10]; [21],0%
same,%Inh,[11],0%
same,%Inh,[12],22%
same,%Inh,[13]; [21],0%
same,%Inh,[14]; [21],13%
same,%Inh,[15]; [21],6%
same,%Inh,[16]; [21],0%
same,%Inh,[17],0%
same,%Inh,[18],0%
same,%Inh,[19],19%
same,%Inh,[20]; [21],4%
Cc1c(Cn2ccn3c(=O)cc(N4CCOCC4)nc23)cccc1C(F)(F)F [GSK2289044],%Inh,[1]; [21],0%
same,%Inh,[2]; [21],5%
same,%Inh,[3]; [21],83%
same,%Inh,[4],0%
same,%Inh,[5]; [21],0%
same,%Inh,[6],0%
same,%Inh,[7]; [21],3%
same,%Inh,[8]; [21],6%
same,%Inh,[9]; [21],3%
same,%Inh,[10]; [21],0%
same,%Inh,[11],10%
same,%Inh,[12],0%
same,%Inh,[13]; [21],13%
same,%Inh,[14]; [21],7%
same,%Inh,[15]; [21],0%
same,%Inh,[16]; [21],0%
same,%Inh,[17],10%
same,%Inh,[18],0%
same,%Inh,[19],0%
same,%Inh,[20]; [21],0%
Cc1cc(-c2ccc3c(c2)CC[C@@H](N[C@@H](C)c2ccccc2)C3)cnc1N.Cl [GW412617],%Inh,[1]; [21],71%
same,%Inh,[2]; [21],18%
same,%Inh,[3]; [21],12%
same,%Inh,[4],46%
same,%Inh,[5]; [21],34%
same,%Inh,[6],0%
same,%Inh,[7]; [21],36%
same,%Inh,[8]; [21],3%
same,%Inh,[9]; [21],4%
same,%Inh,[10]; [21],0%
same,%Inh,[11],60%
same,%Inh,[12],0%
same,%Inh,[13]; [21],0%
same,%Inh,[14]; [21],34%
same,%Inh,[15]; [21],0%
same,%Inh,[16]; [21],0%
same,%Inh,[17],0%
same,%Inh,[18],0%
same,%Inh,[19],33%
same,%Inh,[20]; [21],0%
CN1C(=O)C(Nc2ccc(Cl)c(C(=O)O)c2)=C(c2ccc(Cl)cc2)C1=O [SB-404290],%Inh,[1]; [21],0%
same,%Inh,[2]; [21],4%
same,%Inh,[3]; [21],0%
same,%Inh,[4],17%
same,%Inh,[5]; [21],8%
same,%Inh,[6],0%
same,%Inh,[7]; [21],26%
same,%Inh,[8]; [21],2%
same,%Inh,[9]; [21],7%
same,%Inh,[10]; [21],0%
same,%Inh,[11],1%
same,%Inh,[12],15%
same,%Inh,[13]; [21],15%
same,%Inh,[14]; [21],23%
same,%Inh,[15]; [21],7%
same,%Inh,[16]; [21],0%
same,%Inh,[17],18%
same,%Inh,[18],4%
same,%Inh,[19],0%
same,%Inh,[20]; [21],9%
O=c1cc(N2CCOCC2)nc2n(Cc3cccc(Cl)c3Cl)ccn12 [GSK2286295],%Inh,[1]; [21],0%
same,%Inh,[2]; [21],4%
same,%Inh,[3]; [21],17%
same,%Inh,[4],0%
same,%Inh,[5]; [21],0%
same,%Inh,[6],0%
same,%Inh,[7]; [21],1%
same,%Inh,[8]; [21],30%
same,%Inh,[9]; [21],15%
same,%Inh,[10]; [21],0%
same,%Inh,[11],32%
same,%Inh,[12],0%
same,%Inh,[13]; [21],13%
same,%Inh,[14]; [21],9%
same,%Inh,[15]; [21],0%
same,%Inh,[16]; [21],0%
same,%Inh,[17],0%
same,%Inh,[18],0%
same,%Inh,[19],31%
same,%Inh,[20]; [21],0%
Cc1ccc(-c2cc(-c3c[nH]nc3-c3ccccn3)ccn2)cc1 [GW684088],%Inh,[1]; [21],0%
same,%Inh,[2]; [21],0%
same,%Inh,[3]; [21],12%
same,%Inh,[4],1%
same,%Inh,[5]; [21],0%
same,%Inh,[6],0%
same,%Inh,[7]; [21],29%
same,%Inh,[8]; [21],36%
same,%Inh,[9]; [21],53%
same,%Inh,[10]; [21],2%
same,%Inh,[11],23%
same,%Inh,[12],0%
same,%Inh,[13]; [21],6%
same,%Inh,[14]; [21],7%
same,%Inh,[15]; [21],0%
same,%Inh,[16]; [21],17%
same,%Inh,[17],12%
same,%Inh,[18],0%
same,%Inh,[19],0%
same,%Inh,[20]; [21],0%
CSc1nn2c(=O)cc(N3CCOCC3)nc2n1Cc1cccc(C(F)(F)F)c1C [GSK2363608],%Inh,[1]; [22],12% and 18%
same,%Inh,[2]; [22],2% and 12%
same,%Inh,[3]; [22],13% and 30%
same,%Inh,[4],0%
same,%Inh,[5]; [22],100% and 0%
same,%Inh,[6],0%
same,%Inh,[7]; [22],2% and 16%
same,%Inh,[8]; [22],15% and 5%
same,%Inh,[9]; [22],7% and 3%
same,%Inh,[10]; [22],2% and 0%
same,%Inh,[11],4%
same,%Inh,[12],0%
same,%Inh,[13]; [22],13% and 0%
same,%Inh,[14]; [22],29% and 2%
same,%Inh,[15]; [22],6% and 17%
same,%Inh,[16]; [22],20% and 0%
same,%Inh,[17],0%
same,%Inh,[18],0%
same,%Inh,[19],0%
same,%Inh,[20]; [22],17% and 0%
O=C(Nc1ccccc1)Nc1cccc(Oc2ccc3nccn3n2)c1,%Inh,[1]; [21],0%
same,%Inh,[2]; [21],2%
same,%Inh,[3]; [21],16%
same,%Inh,[4],5%
same,%Inh,[5]; [21],7%
same,%Inh,[6],0%
same,%Inh,[7]; [21],0%
same,%Inh,[8]; [21],0%
same,%Inh,[9]; [21],0%
same,%Inh,[10]; [21],39%
same,%Inh,[11],100%
same,%Inh,[12],0%
same,%Inh,[13]; [21],30%
same,%Inh,[14]; [21],33%
same,%Inh,[15]; [21],0%
same,%Inh,[16]; [21],0%
same,%Inh,[17],24%
same,%Inh,[18],18%
same,%Inh,[19],0%
same,%Inh,[20]; [21],0%
Fc1cc(Cl)ccc1Nc1ccnc2cc(-c3ccc(CN4CCCCC4)o3)ccc12 [GW560116],%Inh,[1]; [21],0%
same,%Inh,[2]; [21],2%
same,%Inh,[3]; [21],11%
same,%Inh,[4],0%
same,%Inh,[5]; [21],24%
same,%Inh,[6],0%
same,%Inh,[7]; [21],0%
same,%Inh,[8]; [21],1%
same,%Inh,[9]; [21],0%
same,%Inh,[10]; [21],0%
same,%Inh,[11],61%
same,%Inh,[12],3%
same,%Inh,[13]; [21],0%
same,%Inh,[14]; [21],35%
same,%Inh,[15]; [21],0%
same,%Inh,[16]; [21],0%
same,%Inh,[17],0%
same,%Inh,[18],0%
same,%Inh,[19],0%
same,%Inh,[20]; [21],8%
CCCc1ccc(S(=O)(=O)NC2CCN(c3ccnc(Nc4ccc(F)cc4)n3)C2)cc1 (stereo not shown) [GSK1379715],%Inh,[1]; [21],16%
same,%Inh,[2]; [21],6%
same,%Inh,[3]; [21],18%
same,%Inh,[4],0%
same,%Inh,[5]; [21],52%
same,%Inh,[6],0%
same,%Inh,[7]; [21],24%
same,%Inh,[8]; [21],21%
same,%Inh,[9]; [21],9%
same,%Inh,[10]; [21],0%
same,%Inh,[11],12%
same,%Inh,[12],0%
same,%Inh,[13]; [21],0%
same,%Inh,[14]; [21],0%
same,%Inh,[15]; [21],14%
same,%Inh,[16]; [21],0%
same,%Inh,[17],0%
same,%Inh,[18],0%
same,%Inh,[19],19%
same,%Inh,[20]; [21],4%
Cc1cccc(-c2cc(Nc3ccncc3)c3ccccc3n2)n1 [GSK223675],%Inh,[1]; [21],13%
same,%Inh,[2]; [21],0%
same,%Inh,[3]; [21],11%
same,%Inh,[4],5%
same,%Inh,[5]; [21],100%
same,%Inh,[6],0%
same,%Inh,[7]; [21],11%
same,%Inh,[8]; [21],27%
same,%Inh,[9]; [21],15%
same,%Inh,[10]; [21],0%
same,%Inh,[11],19%
same,%Inh,[12],0%
same,%Inh,[13]; [21],22%
same,%Inh,[14]; [21],9%
same,%Inh,[15]; [21],0%
same,%Inh,[16]; [21],0%
same,%Inh,[17],7%
same,%Inh,[18],0%
same,%Inh,[19],0%
same,%Inh,[20]; [21],0%
